Measured values reported in PubChem BioAssay AID1159580 (chemical genetic matrix, 2015).
Hit rate of the full screen: of about 5,500 compounds, about 2,000 (36%) were called active. Inconclusive results (about 18%) are left out. Rule as the data show it: active = normalized growth mostly below about 0.91 (no sharp cut-off); inconclusive = no clear call, values can overlap the other calls; inactive = mostly above about 0.92. This is one part of the list.

Assay: chemical genetic growth profiling, strain panel (AID 1159580);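 also: tested at 20 µM; growth read once vehicle control cultures reached saturation at 30 °C; 1 = growth at the plate median or of vehicle wells; lower values mean less growth of the strain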
Settings: S. cerevisiae deletion strains, growth OD
[1] = locus YAR019C, strain CDC15, stronger effect = lower value
[2] = locus YBL105C, strain PKC1, stronger effect = lower value
[3] = locus YBR135W, strain CKS1, stronger effect = lower value
[4] = locus YBR136W, strain MEC1, stronger effect = lower value
[5] = locus YBR160W, strain CDC28, stronger effect = lower value
[6] = locus YDL017W, strain CDC7, stronger effect = lower value
[7] = locus YDL028C, strain MPS1, stronger effect = lower value
[8] = locus YDL108W, strain KIN28, stronger effect = lower value
[9] = locus YDL132W, strain cdc53, stronger effect = lower value
[10] = locus YDL214C, strain PRR2, stronger effect = lower value
[11] = locus YDR052C, strain DBF4, stronger effect = lower value
[12] = locus YDR054C, strain cdc34, stronger effect = lower value
[13] = locus YDR226W, strain ADK1, stronger effect = lower value
[14] = locus YDR477W, strain SNF1, stronger effect = lower value
[15] = locus YER123W, strain YCK3, stronger effect = lower value
[16] = locus YER133W, strain GLC7, stronger effect = lower value
[17] = locus YFL009W, strain cdc4, stronger effect = lower value
[18] = locus YFL029C, strain CAK1, stronger effect = lower value
[19] = locus YFR003C, strain YPI1, stronger effect = lower value
[20] = locus YFR019W, strain FAB1, stronger effect = lower value
[21] = locus YFR028C, strain CDC14, stronger effect = lower value
[22] = locus YGR040W, strain KSS1, stronger effect = lower value
[23] = locus YGR052W, strain FMP48, stronger effect = lower value
[24] = locus YGR092W, strain DBF2, stronger effect = lower value
[25] = locus YHR030C, strain SLT2, stronger effect = lower value
[26] = locus YHR079C, strain IRE1, stronger effect = lower value
[27] = locus YHR082C, strain KSP1, stronger effect = lower value
[28] = locus YHR205W, strain SCH9, stronger effect = lower value
[29] = locus YIL147C, strain SLN1, stronger effect = lower value
[30] = locus YJL095W, strain BCK1, stronger effect = lower value
[31] = locus YJL128C, strain PBS2, stronger effect = lower value
[32] = locus YJL157C, strain FAR1, stronger effect = lower value
[33] = locus YJR016C, strain ILV3, stronger effect = lower value
[34] = locus YJR066W, strain TOR1 (second series), stronger effect = lower value
[35] = locus YJR066W, strain TOR1, stronger effect = lower value
[36] = locus YKL048C, strain ELM1, stronger effect = lower value
[37] = locus YKL067W, strain YNK1, stronger effect = lower value
[38] = locus YKL101W, strain HSL1, stronger effect = lower value
[39] = locus YKL193C, strain SDS22, stronger effect = lower value
[40] = locus YKL203C, strain TOR2, stronger effect = lower value
[41] = locus YLR113W, strain HOG1, stronger effect = lower value
[42] = locus YLR133W, strain CKI1, stronger effect = lower value
[43] = locus YLR403W, strain SFP1, stronger effect = lower value
[44] = locus YML070W, strain DAK1, stronger effect = lower value
[45] = locus YMR001C, strain CDC5, stronger effect = lower value
[46] = locus YMR205C, strain PFK2 (second series), stronger effect = lower value
[47] = locus YMR277W, strain FCP1, stronger effect = lower value
[48] = locus YNL006W, strain LST8, stronger effect = lower value
[49] = locus YNL020C, strain ARK1, stronger effect = lower value
[50] = locus YNL161W, strain CBK1, stronger effect = lower value
[51] = locus YNL183C, strain NPR1, stronger effect = lower value
[52] = locus YNL207W, strain RIO2, stronger effect = lower value
[53] = locus YNL222W, strain SSU72, stronger effect = lower value
[54] = locus YNL307C, strain MCK1 (second series), stronger effect = lower value
[55] = locus YOL078W, strain AVO1, stronger effect = lower value
[56] = locus YOL136C, strain PFK27, stronger effect = lower value
[57] = locus YOR061W, strain CKA2, stronger effect = lower value
[58] = locus YOR119C, strain RIO1, stronger effect = lower value
[59] = locus YOR231W, strain MKK1, stronger effect = lower value
[60] = locus YOR329C, strain SCD5, stronger effect = lower value
[61] = locus YPL031C, strain PHO85, stronger effect = lower value
[62] = locus YPL153C, strain RAD53, stronger effect = lower value
[63] = locus YPL204W, strain HRR25, stronger effect = lower value
[64] = locus YPL209C, strain IPL1, stronger effect = lower value
[65] = locus YPL256C, strain CLN2, stronger effect = lower value
[66] = locus YPR025C, strain CCL1, stronger effect = lower value
[67] = locus YPR106W, strain ISR1, stronger effect = lower value
[68] = locus YPR111W, strain DBF20, stronger effect = lower value
[69] = strain NNK1, stronger effect = lower value
[70] = strain TSCII, stronger effect = lower value

Measured: normalized growth

COc1ccccc1C(C[N+](=O)[O-])c1c(N)n(C)c(=O)n(C)c1=O (stereo unspecified)
inactive: [1] 0.942 | [2] 0.955 | [3] 0.954 | [4] 0.945 | [5] 0.953 | [6] 0.958 | [7] 0.948 | locus YDL101C, strain DUN1, stronger effect = lower value 0.916 | [8] 0.945 | [9] 0.953 | [11] 0.962 | [12] 0.945 | [13] 0.954 | [17] 0.96 | [18] 0.933 | [19] 0.953 | [21] 0.956 | [29] 0.953 | [31] 0.941 | [33] 0.962 | [39] 0.963 | [45] 0.946 | [47] 0.956 | [48] 0.957 | [50] 0.957 | [52] 0.954 | [53] 0.956 | [55] 0.956 | [57] 0.678 | [60] 0.956 | [64] 0.95 | [66] 0.958 | [67] 0.961 | [68] 0.966 | [69] 0.953 | [70] 0.941
active: [10] 0.583 | [14] 0.555 | [15] 0.374 | [16] 0.602 | [20] 0.263 | [22] 0.643 | [23] 0.512 | [24] 0.443 | [25] 0.302 | [26] 0.401 | [27] 0.559 | [28] 0.21 | [30] 0.33 | [32] 0.593 | [34] 0.133 | [35] 0.369 | [36] 0.654 | [37] 0.612 | [38] 0.621 | [40] 0.61 | [41] 0.382 | [42] 0.616 | [43] 0.49 | [44] 0.527 | [46] 0.679 | [49] 0.688 | [51] 0.381 | [54] 0.151 | [56] 0.485 | [58] 0.641 | [59] 0.468 | [61] 0.467 | [62] 0.546 | [63] 0.603 | [65] 0.348

COc1ccccc1N1CCN(CCCNc2c(C)c(=O)n(C)c(=O)n2C)CC1
inactive: locus YAL013W, strain DEP1, stronger effect = lower value 1.02 | locus YAL040C, strain CLN3, stronger effect = lower value 0.984 | locus YCL061C, strain MRC1 (second series), stronger effect = lower value 0.998 | locus YDR150W, strain NUM1, stronger effect = lower value 1 | locus YDR363W, strain ESC2, stronger effect = lower value 1.01 | locus YER002W, strain NOP16, stronger effect = lower value 0.999 | locus YGR229C, strain SMI1, stronger effect = lower value 1.04 | locus YJR075W, strain HOC1, stronger effect = lower value 1.01 | locus YMR307W, strain GAS1, stronger effect = lower value 1.02 | locus YNL128W, strain TEP1, stronger effect = lower value 1 | locus YNL175C, strain NOP13, stronger effect = lower value 0.976 | locus YNL197C, strain WHI3, stronger effect = lower value 0.985 | locus YNL224C, strain SQS1, stronger effect = lower value 0.995 | locus YNL322C, strain KRE1, stronger effect = lower value 0.987 | locus YOR083W, strain WHI5 (second series), stronger effect = lower value 0.978

CC1(C)C/C(=N/Nc2ccc(C(F)(F)F)cc2)c2cc(C(C)(C)C)c(O)c(O)c2O1
active: [10] 0.481 | [14] 0.6 | [15] 0.375 | [20] 0.436 | [22] 0.635 | [23] 0.347 | [24] 0.214 | [25] 0.246 | [26] 0.29 | [27] 0.314 | [28] 0.0779 | [30] 0.283 | [31] 0.129 | [34] 0.355 | [35] 0.36 | [36] 0.275 | [37] 0.532 | [38] 0.204 | [41] 0.199 | [42] 0.419 | [44] 0.426 | [46] 0.364 | [49] 0.375 | [51] 0.302 | [54] 0.116 | [56] 0.427 | [57] 0.243 | [58] 0.534 | [59] 0.277 | [61] 0.576 | [62] 0.436 | [63] 0.535 | [65] 0.243 | [67] 0.421 | [68] 0.319 | [69] 0.434
inactive: [1] 0.989 | [2] 0.978 | [3] 0.977 | [4] 0.978 | [5] 0.976 | [6] 0.976 | [7] 0.96 | [8] 0.976 | [9] 0.977 | [11] 0.975 | [12] 0.968 | [13] 0.988 | [16] 0.896 | [17] 0.979 | [18] 0.978 | [19] 0.981 | [21] 0.98 | [29] 0.975 | [32] 0.896 | [33] 0.991 | [39] 0.973 | [40] 0.731 | [43] 0.865 | [45] 0.98 | [47] 0.977 | [48] 0.975 | [50] 0.976 | [52] 0.976 | [53] 0.995 | [55] 0.975 | [60] 0.983 | [64] 0.983 | [66] 0.981 | [70] 0.986
